Experimental data: PubChem BioAssay (NCATS)
Values without a mark were called inactive. Records with an inconclusive call do not appear. Where a call stands in place of a potency, no number is given. Activity calls are given as the source filed them. Calls come from the whole dose curve; as a rule, active = well fitted curve in the direction sought with a large enough effect; inconclusive = small, poorly fitted or top-dose-only effect, or another doubt; inactive = no such curve, though single readings can be large; an effect the other way counts as inactive or inconclusive. Where a SMILES comes first, the peptide text is derived from it. The star is where a group is joined. βNA = c1ccc2cc(N*)ccc2c1; Cbz = O=C(OCc1ccccc1)*

How the values were obtained:
[1] = target: Glutathione peroxidase 1 (Homo sapiens) (UniProt P07203); experiment: Primary qHTS Assay for Inhibitors of Recombinant Selenoprotein Glutathione Peroxidase 1 (GPX1) (AID 1845191); settings: recombinant GPX1, GR-coupled NADPH fluorescence, 15 min; series mostly up to 27.7 µM; note: nearly all actives have a fitted effect of over 65% in size
Outline: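 GPX1 10 nM, GR 100 nM, GSH 1 mM, NADPH 0.5 mM, CHP 0.5 mM (final). 30-min cpd preincubation, RT. Ex340/Em450 read t=0, t=15 min.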

[2] = target: Phospholipid hydroperoxide glutathione peroxidase GPX4 (Homo sapiens) (UniProt P36969); experiment: Primary qHTS Assay for Inhibitors of Recombinant Selenoprotein Glutathione Peroxidase 4 (GPX4) (AID 1845192); settings: recombinant GPX4, GR-coupled NADPH fluorescence, 15 min; series mostly up to 27.8 µM; note: nearly all actives have a fitted effect of over 65% in size
Outline: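 qHTS, GR-coupled: GPX4 200 nM + cpd 30 min RT → GSH 1 mM, NADPH 0.5 mM, GR 100 nM → CHP 0.5 mM start; fluor 340/450 at t0 and t15 min; no-enzyme wells as control.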

[3] = target: Luciferin 4-monooxygenase (Photinus pyralis) (UniProt P08659); experiment: Primary firefly luciferase (FLuc) qHTS assay for identification of artifact compounds. (AID 1845220); settings: purified firefly luciferase, luminescence, 5 min; series mostly up to 54.1 µM; note: nearly all actives have a fitted effect of over 60% in size
Outline: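 Reaction readout was CCD-imaged luminescence, taken 5 min after adding 10 nM purified firefly enzyme to compound-treated wells holding 10 uM luciferin and ATP in pH 7.6 buffer.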

[4] = Primary fluorescence-based thiol-reactive (MSTI) qHTS assay for identification of artifact compounds. (AID 1845221); settings: MSTI thiol-reactivity probe, 1 h; series mostly up to 53.8 µM; note: nearly all actives have a fitted effect of over 65% in size; note: potency is the fitted concentration of half-maximal effect
Outline: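 Curve-fitted percent inhibition (4-parameter Hill) derived from fluorescence, Ex 525/Em 598 nm, scaled with Acetyl-MSTI and MSTI; 1 h incubation at room temperature.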

[5] = test system: Nanoluciferase (engineered Oplophorus gracilirostris luciferase); experiment: Primary Nanoluciferase (NLuc) qHTS assay for identification of artifact compounds. (AID 1845222); settings: NLuc-conditioned medium, Nano-Glo luminescence, 5 min; series mostly up to 54.1 µM;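 note: NLuc secreted into diluted conditioned medium of S16 cells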
Outline: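 Concentration-response data were obtained by luminescence after 5 min with Nano-Glo substrate at 1:100. The enzyme was diluted S16 NLuc-expressing cell medium, preincubated with compound for 15 min at RT. Curves were fitted with a 4-parameter Hill model.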

[6] = Primary redox qHTS assay for identification of artifact compounds. (AID 1845223); settings: Amplex Red/HRP redox cycling with DTT, fluorescence; series mostly up to 53.8 µM
Outline: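 Redox-cycling detection via DTT (250 uM final) oxidation coupled to Amplex Red (25 uM)/HRP (250 mU/mL) in HBSS. 15 min preincubation plus 30 min after DTT, room temperature. Ex/Em 525/598 nm; 4-parameter Hill fit against DMSO and 10 uM DA3003.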

Glutathione peroxidase 1 (Homo sapiens), sequence (P07203 whole entry, looked up): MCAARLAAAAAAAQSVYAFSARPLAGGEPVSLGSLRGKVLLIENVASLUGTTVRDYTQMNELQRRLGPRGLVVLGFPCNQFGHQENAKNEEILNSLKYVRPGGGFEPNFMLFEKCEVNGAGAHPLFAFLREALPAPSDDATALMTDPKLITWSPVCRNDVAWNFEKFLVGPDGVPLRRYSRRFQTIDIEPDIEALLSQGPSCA
Phospholipid hydroperoxide glutathione peroxidase GPX4 (Homo sapiens), sequence (P36969 whole entry, looked up): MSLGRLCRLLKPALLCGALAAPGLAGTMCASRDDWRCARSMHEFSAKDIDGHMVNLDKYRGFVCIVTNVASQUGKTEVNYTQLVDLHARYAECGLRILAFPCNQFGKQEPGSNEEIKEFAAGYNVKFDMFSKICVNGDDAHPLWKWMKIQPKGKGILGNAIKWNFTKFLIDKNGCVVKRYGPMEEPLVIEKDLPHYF

Row | SMILES | Potency [1] | Potency [2] | Potency [3] | Potency [4] | Potency [5] | Potency [6]
1 | CC1CCC2(C)CCC3(C)C(=CCC4C5(C)CCC(O)C(C)(C(=O)O)C5CCC43C)C2C1C (stereo unspecified) | inactive | inactive | inactive | inactive | inactive | inactive
2 | COc1ccc(-n2c(=O)[nH]c3cc(C(=O)NCc4ccc(Cl)cc4)sc3c2=O)nc1OC | inactive | inactive | inactive | inactive | inactive | inactive
3 | CC(C)(O)C1CC=C(C(=O)OC[C@H]2O[C@@H](OC(=O)C3=CCC(C(C)(C)O)CC3)[C@H](O)[C@@H](O)[C@@H]2O)CC1 (stereo partly specified) | inactive | inactive | inactive | 4.12 µM (active) | inactive | inactive
4 | COc1cc(/C=C/C(=O)O[C@@H]2C[C@@](O)(C(=O)O)C[C@@H](O)[C@@H]2O)ccc1O | inactive | inactive | inactive | 6.56 µM (active) | inactive | inactive
5 | C=C1CCC2[C@@](C)(C(=O)O)CCC[C@@]2(C)[C@@H]1CCc1ccoc1 (stereo partly specified) | inactive | inactive | inactive | inactive | inactive | inactive
6 | CC(=O)OC1CC2(C)C(CCC(C)C23Cc2c(O)cc4c(c2O3)CNC4=O)C(C)(C)C1O (stereo unspecified) | inactive | inactive | inactive | inactive | inactive | inactive
7 | CC1(C(=O)O)CCCC2(C)C3CC4C5CC3(CCC12)CC45C (stereo unspecified) | inactive | inactive | inactive | inactive | inactive | inactive
8 | COc1cc(-c2ccc(O)cc2)c(OC)c(O)c1C1=CC(=O)OC1CC(=O)O (stereo unspecified) | inactive | inactive | inactive | inactive | inactive | inactive
9 | O=C(O)CCc1cc2ccoc2cc1O[C@@H]1O[C@H](CO)[C@@H](O)[C@H](O)[C@H]1O | inactive | inactive | inactive | inactive | inactive | inactive
10 | CC(C)[C@@](O)(c1ccc2cc(OC(F)F)c(OC(F)F)cc2c1)c1cn[nH]n1 | inactive | inactive | inactive | inactive | inactive | inactive
11 | CC1(C)OC(=O)C=C[C@@]2(C)C1CC(=O)[C@]1(C)C2CC[C@@]2(C)[C@H](c3ccoc3)OC(=O)[C@H]3O[C@]321 (stereo partly specified) | inactive | inactive | inactive | inactive | inactive | inactive
12 | C[C@@H]1O[C@@H](O[C@H]2[C@@H]3C=CO[C@@H](O[C@@H]4O[C@H](CO)[C@@H](O)[C@H](O)[C@H]4O)[C@@H]3[C@@]3(CO)O[C@@H]23)[C@H](O)[C@H](OC(=O)/C=C/c2ccc(O)cc2)[C@H]1OC(=O)/C=C/c1ccc(O)cc1 | inactive | inactive | inactive | inactive | inactive | inactive
13 | COC(=O)C1C(c2ccc(O)cc2)C(C(=O)O)C1c1ccc(O)cc1 (stereo unspecified) | inactive | inactive | inactive | inactive | inactive | inactive
14 | CC1(C)CC2C(O)C3=C(CC(C)(O)C2C1)C(=O)OC3 (stereo unspecified) | inactive | inactive | inactive | inactive | inactive | inactive
15 | CC(C)CC(NC(=O)OCc1ccccc1)C(=O)NC(CC(C)C)C(=O)NC(CCC(=O)O)C(=O)Nc1ccc2ccccc2c1 (stereo not drawn) (Cbz-Leu-Leu-Glu-βNA; configuration not given here) | inactive | inactive | inactive | inactive | inactive | inactive
16 | CC(C)c1ccc2c(c1)C(=O)CC1C(C)(C(=O)O)CCCC21C (stereo unspecified) | inactive | inactive | inactive | inactive | inactive | inactive
17 | C=C(CCO)C(=O)OCC1OCC(OC(=O)C(=C)CCO[C@@H]2O[C@H](CO)[C@@H](O)[C@H](O)[C@H]2O)C(O)C1O (stereo partly specified) | inactive | inactive | inactive | inactive | inactive | inactive
18 | CC(C)(O)c1ccc2c(c1)C(=O)C[C@H]1[C@](C)(C(=O)O)CCC[C@]21C | inactive | inactive | inactive | inactive | inactive | inactive
19 | CC(=O)O[C@@]1(C)[C@@H]2CC(=C(C)C)C(=O)C[C@@]2(C)CC[C@H]1OC(=O)C1(C)OC1C (stereo partly specified) | inactive | inactive | inactive | inactive | inactive | inactive
20 | CC1(C)CC(NC(=O)C(=O)Nc2ccc(Cl)cc2)CC(C)(C)N1 | inactive | inactive | inactive | inactive | inactive | inactive
21 | COC(=O)Cn1nc(-c2cccc(OC)c2)c2ccccc21 | inactive | inactive | inactive | inactive | inactive | inactive
